Here are results for 19 compounds from ChEMBL document CHEMBL1961873, “Compounds: GSK PKIS; Assays: Nanosyn kinase panel” (2012).
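Further: values are mean percent inhibition of GSK3B activity, from the GSK Published Kinase Inhibitor Set (PKIS) screening dataset.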

Sequence of Glycogen synthase kinase-3 beta (Homo sapiens) (P49841 whole entry, looked up): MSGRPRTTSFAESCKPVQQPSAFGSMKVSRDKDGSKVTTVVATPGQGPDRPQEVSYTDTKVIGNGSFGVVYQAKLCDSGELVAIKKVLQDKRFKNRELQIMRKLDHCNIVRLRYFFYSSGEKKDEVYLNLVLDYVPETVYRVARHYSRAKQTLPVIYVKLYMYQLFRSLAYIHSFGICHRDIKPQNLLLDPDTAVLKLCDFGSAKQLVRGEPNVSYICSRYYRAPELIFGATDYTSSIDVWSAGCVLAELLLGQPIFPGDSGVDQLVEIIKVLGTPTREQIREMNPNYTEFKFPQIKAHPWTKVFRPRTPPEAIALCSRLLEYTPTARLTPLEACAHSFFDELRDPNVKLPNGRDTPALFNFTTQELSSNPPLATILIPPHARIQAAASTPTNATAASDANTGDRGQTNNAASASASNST

This assay has as its target Glycogen synthase kinase-3 beta (Homo sapiens) (UniProt P49841). As to conditions: at 0.1 µM.
By inhibition is commonly meant the change of the read-out against control, counted positive when it falls. Turning to `Cc1ccc(C(=O)NC2CCCCC2)cc1-c1ccc(C(=O)NCC2CC2)cc1`, the inhibition is 1.78%.

On to `COc1cc2c(cc1Nc1nc(N3CCc4ccccc43)c3cc[nH]c3n1)N(C(=O)CN(C)C)CC2`, for which the inhibition turned out to be 0.15%.

Consider `CC1=C(C(=O)Nc2ccc3[nH]ncc3c2)C(c2ccc(Cl)c(Cl)c2)CC(=O)N1` (centres undefined), for which the inhibition is -0.24%.

Consider `Nc1ncnc2occ(-c3ccc(NC(=O)Nc4cc(C(F)(F)F)cc(C(F)(F)F)c4)cc3)c12`, for which the inhibition was 1.08%.

In the case of `CS(=O)(=O)CCNCc1nc(-c2ccc3ncnc(Nc4ccc(F)c(Cl)c4)c3c2)cs1`, the inhibition came out at 1.2%.

On to `COc1ccccc1Nc1ncc(-c2ccccc2)o1`, for which the inhibition is 2.57%.

Consider `CCn1c(-c2nonc2N)nc2cncc(C(=O)N3CCNCC3)c21`, for which the inhibition turned out to be 1.93%.

As for `CS(=O)(=O)Nc1ccc(N/C=C2\C(=O)Nc3ccccc32)cc1`, the inhibition was 6.71%.

With `CNC(=O)c1cncc(/C=C/c2c(Cl)cccc2Cl)c1`, the inhibition was -1.21%.

For the compound `Fc1cccc(COc2ccc(Nc3ncnc4sc(-c5cccs5)cc34)cc2Cl)c1`, the inhibition is 1.97%.

In the case of `N#Cc1c(NC(=O)c2cccc3ccccc23)sc2c1CCCC2`, the inhibition is 3.72%.

`CCc1cccc(NC(=O)Nc2ccc(Oc3ccc4nc(NC(=O)OC)[nH]c4c3)cc2)c1`: the inhibition was determined as 1.88%.

`CCn1c(-c2nonc2N)nc2ccncc21`: the inhibition amounted to 0.08%.

On to `O=C1Nc2ccc(C(=O)c3ccco3)cc2C1=Cc1cc(Cl)c(O)c(Cl)c1`, for which the inhibition worked out at 31.1%.

For `CS(=O)(=O)CCNCc1ccc(-c2ccc3ncnc(Nc4ccc(OCc5ccccc5)c(Cl)c4)c3c2)o1`, the inhibition came out at 2.15%.

For the compound `CCn1c(-c2nonc2N)nc2cncc(C(=O)N3CC[C@H](N)C3)c21`, the inhibition worked out at 2.36%.

In the case of `Cc1cccc(-c2n[nH]cc2-c2ccc3ncccc3n2)n1`, the inhibition was -0.14%.

As for `CCCN1CCC=C(c2ccc(Nc3nc(Nc4ccccc4C(N)=O)c4cc[nH]c4n3)c(C)c2)C1`, the inhibition was determined as 3.05%.

For the compound `Nc1ncnc2occ(-c3ccc(NC(=O)Nc4cccc(C(F)(F)F)c4)cc3)c12`, the inhibition stood at 2.89%.
